Assay results as given in the supplement of paper PMC10849652.
Of roughly 7,900 targets only a part is listed; those with a hit were picked by preference. About 0.6% of all pairs of compound and target were hits.

Assays:
Assay in all cases: log2 fold change, soluble protein after heating vs DMSO (PISA); higher = thermal stabilisation; K562 cells, 10 uM, 30 min; active = over 0.2 and 3.5 SD of the protein, either way, in both replicates (recomputed)
saracatinib = compound: CN1CCN(CCOc2cc(OC3CCOCC3)c3c(Nc4c(Cl)ccc5c4OCO5)ncnc3c2)CC1 [saracatinib]
Summary of the method: (§1)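 K562 cells (2×10^6 cells/mL) were treated with 10 μM compound for 30 min, and aliquots were heated for 3 min over 48°C-58°C. Pooled aliquots were extracted in PBS with 0.5% NP-40 at 4°C, and the supernatant after 21,000xg for 90 min was measured by TMTpro 16plex LC-MS/MS with channel sums equalised. Reported thermal stability, relative to control samples and from duplicates, is a log2 fold change.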

sotrastaurin = compound: CN1CCN(c2nc(C3=C(c4c[nH]c5ccccc45)C(=O)NC3=O)c3ccccc3n2)CC1 [sotrastaurin]
Summary of the method: as §1

alvocidib = compound: CN1CC[C@H](c2c(O)cc(O)c3c(=O)cc(-c4ccccc4Cl)oc23)[C@H](O)C1 [alvocidib]
Summary of the method: as §1

Tubastatin A = compound: CN1CCc2c(c3ccccc3n2Cc2ccc(C(=O)NO)cc2)C1 [Tubastatin A]
Summary of the method: as §1

[1] = compound: CNC(=O)C1=CC=CC=C1NC2=NC(=NC=C2Cl)NC3=C(C=C(C=C3)N4CCOCC4)OC
Summary of the method: as §1

defactinib = compound: CNC(=O)c1ccc(Nc2ncc(C(F)(F)F)c(NCc3nccnc3N(C)S(C)(=O)=O)n2)cc1 [defactinib]
Summary of the method: as §1

rucaparib = compound: CNCc1ccc(-c2[nH]c3cc(F)cc4c3c2CCNC4=O)cc1 [rucaparib]
Summary of the method: as §1

[2] = compound: CNc1nc(-c2ccc3c(N)n[nH]c3c2)cc(N2C[C@@H](C(=O)NC3CCCCC3)CC[C@H]2C)n1
Summary of the method: as §1

encorafenib = compound: COC(=O)N[C@@H](C)CNc1nccc(-c2cn(C(C)C)nc2-c2cc(Cl)cc(NS(C)(=O)=O)c2F)n1 [encorafenib]
Summary of the method: as §1

[3] = compound: COC(=O)[C@H](CCSC)NC(=O)C1=C(C=C(C=C1)NC[C@H](CS)N)C2=CC=CC=C2
Summary of the method: as §1

Measured: log2 fold change

RNPEP (UniProt Q9H4A4)
Chain of UniProt Q9H4A4 (Q9H4A4 whole entry, looked up): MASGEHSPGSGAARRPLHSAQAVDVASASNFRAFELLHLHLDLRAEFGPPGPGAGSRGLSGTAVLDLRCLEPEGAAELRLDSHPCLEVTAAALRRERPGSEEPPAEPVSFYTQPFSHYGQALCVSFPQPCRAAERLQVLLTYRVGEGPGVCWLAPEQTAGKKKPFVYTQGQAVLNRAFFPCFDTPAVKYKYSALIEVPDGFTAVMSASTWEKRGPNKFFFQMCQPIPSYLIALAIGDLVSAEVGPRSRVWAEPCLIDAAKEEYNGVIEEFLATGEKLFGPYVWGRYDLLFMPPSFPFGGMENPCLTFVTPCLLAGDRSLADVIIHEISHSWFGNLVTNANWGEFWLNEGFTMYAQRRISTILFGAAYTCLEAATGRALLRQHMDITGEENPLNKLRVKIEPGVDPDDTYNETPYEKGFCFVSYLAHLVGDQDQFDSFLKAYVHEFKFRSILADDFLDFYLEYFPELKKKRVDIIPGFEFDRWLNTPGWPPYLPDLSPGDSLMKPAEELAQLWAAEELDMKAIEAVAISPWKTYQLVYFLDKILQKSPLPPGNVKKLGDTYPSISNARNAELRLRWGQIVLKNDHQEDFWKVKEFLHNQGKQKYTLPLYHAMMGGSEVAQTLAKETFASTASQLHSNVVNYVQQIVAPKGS
inactive: saracatinib -0.02 | sotrastaurin -0.038 | alvocidib -0.106 | Tubastatin A 0.064 | [1] 0.034 | defactinib -0.036 | rucaparib -0.004 | [2] 0.04 | encorafenib -0.005 | [3] -0.041

ROCK2 (UniProt O75116)
inactive: saracatinib 0.02 | sotrastaurin -0.096 | alvocidib -0.01 | Tubastatin A -0.001 | [1] -0.062 | defactinib -0.097 | rucaparib -0.027 | [2] 0.212 | encorafenib 0.042 | [3] -0.003

RPS18 (UniProt P62269)
inactive: saracatinib -0.022 | sotrastaurin 0.039 | alvocidib 0.2 | Tubastatin A 0.105 | [1] 0.071 | defactinib 0.21 | rucaparib 0.152 | [2] 0.041 | encorafenib 0.008 | [3] 0.04

RAVER1 (UniProt E9PAU2)
inactive: saracatinib -0.086 | sotrastaurin -0.376 | alvocidib -0.624 | Tubastatin A 0.413 | [1] -0.069 | defactinib -0.322 | rucaparib -0.186 | [2] -0.087 | encorafenib 0.105 | [3] -0.065

RGS10 (UniProt O43665)
Chain of UniProt O43665 (O43665 whole entry, looked up): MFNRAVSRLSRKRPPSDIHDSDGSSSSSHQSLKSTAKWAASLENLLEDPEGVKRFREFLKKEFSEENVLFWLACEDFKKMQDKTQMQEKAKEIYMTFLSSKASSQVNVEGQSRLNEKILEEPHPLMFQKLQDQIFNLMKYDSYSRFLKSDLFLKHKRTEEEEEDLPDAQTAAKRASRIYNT
inactive: saracatinib 0.033 | sotrastaurin -0.023 | alvocidib -0.042 | Tubastatin A 0.049 | [1] 0.014 | defactinib -0.11 | rucaparib 0.038 | [2] 0 | encorafenib -0.001 | [3] -0.002

ROR2 (UniProt Q01974)
inactive: saracatinib 0.034 | sotrastaurin -0.071 | alvocidib -0.06 | Tubastatin A -0.025 | [1] -0.023 | defactinib -0.107 | rucaparib -0.012 | [2] 0.084 | encorafenib 0.03 | [3] -0.121

RALY (UniProt Q9UKM9)
inactive: saracatinib -0.091 | sotrastaurin -0.031 | alvocidib 0.041 | Tubastatin A 0.226 | [1] -0.01 | defactinib 0.089 | rucaparib 0.221 | [2] 0.066 | encorafenib 0.073 | [3] -0.021

RPS25 (UniProt P62851)
inactive: saracatinib -0.052 | sotrastaurin 0.007 | alvocidib 0.178 | Tubastatin A 0.094 | [1] 0.095 | defactinib 0.184 | rucaparib 0.124 | [2] 0.076 | encorafenib 0.01 | [3] 0.024

SCPEP1 (UniProt Q9HB40)
inactive: saracatinib -0.029 | sotrastaurin 0.031 | alvocidib -0.009 | Tubastatin A -0.012 | [1] 0.021 | defactinib 0.005 | rucaparib 0.064 | [2] -0.022 | encorafenib -0.025 | [3] -0.004

RDH13 (UniProt Q8NBN7)
Chain of UniProt Q8NBN7 (Q8NBN7 whole entry, looked up): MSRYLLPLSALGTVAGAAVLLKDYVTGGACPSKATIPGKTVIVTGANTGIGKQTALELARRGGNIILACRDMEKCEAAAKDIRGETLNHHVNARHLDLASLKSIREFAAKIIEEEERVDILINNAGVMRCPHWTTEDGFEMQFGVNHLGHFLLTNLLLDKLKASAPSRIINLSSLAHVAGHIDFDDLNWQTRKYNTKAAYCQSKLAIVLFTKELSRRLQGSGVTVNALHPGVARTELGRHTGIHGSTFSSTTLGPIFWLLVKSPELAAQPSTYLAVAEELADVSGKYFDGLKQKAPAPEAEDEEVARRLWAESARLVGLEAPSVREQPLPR
inactive: saracatinib -0.084 | sotrastaurin 0.027 | alvocidib -0.097 | Tubastatin A -0.063 | [1] -0.062 | defactinib -0.043 | rucaparib 0.029 | [2] 0.016 | encorafenib 0.014 | [3] -0.016

RRAGB (UniProt Q5VZM2)
Chain of UniProt Q5VZM2 (Q5VZM2 whole entry, looked up): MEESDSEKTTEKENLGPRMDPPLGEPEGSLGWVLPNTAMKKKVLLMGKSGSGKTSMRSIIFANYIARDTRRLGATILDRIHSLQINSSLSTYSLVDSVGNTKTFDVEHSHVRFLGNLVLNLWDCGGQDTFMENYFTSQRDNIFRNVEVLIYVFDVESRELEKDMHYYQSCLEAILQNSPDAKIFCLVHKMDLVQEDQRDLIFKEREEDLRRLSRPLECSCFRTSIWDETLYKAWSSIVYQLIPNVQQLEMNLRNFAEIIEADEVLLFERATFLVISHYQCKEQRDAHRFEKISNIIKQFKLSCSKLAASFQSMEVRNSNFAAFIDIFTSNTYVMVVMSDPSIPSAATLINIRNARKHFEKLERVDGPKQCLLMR
inactive: saracatinib 0.076 | sotrastaurin 0.028 | alvocidib -0.029 | Tubastatin A -0.03 | [1] -0.01 | defactinib -0.075 | rucaparib -0.009 | [2] -0.009 | encorafenib 0.06 | [3] 0.084

RBM33 (UniProt Q96EV2)
inactive: saracatinib 0.071 | sotrastaurin -0.017 | alvocidib -0.177 | Tubastatin A 0.007 | [1] -0.021 | rucaparib -0.017 | [2] -0.044 | encorafenib 0.02 | [3] 0.03
active: defactinib -0.273

REL (UniProt Q04864)
Chain of UniProt Q04864 (Q04864 whole entry, looked up): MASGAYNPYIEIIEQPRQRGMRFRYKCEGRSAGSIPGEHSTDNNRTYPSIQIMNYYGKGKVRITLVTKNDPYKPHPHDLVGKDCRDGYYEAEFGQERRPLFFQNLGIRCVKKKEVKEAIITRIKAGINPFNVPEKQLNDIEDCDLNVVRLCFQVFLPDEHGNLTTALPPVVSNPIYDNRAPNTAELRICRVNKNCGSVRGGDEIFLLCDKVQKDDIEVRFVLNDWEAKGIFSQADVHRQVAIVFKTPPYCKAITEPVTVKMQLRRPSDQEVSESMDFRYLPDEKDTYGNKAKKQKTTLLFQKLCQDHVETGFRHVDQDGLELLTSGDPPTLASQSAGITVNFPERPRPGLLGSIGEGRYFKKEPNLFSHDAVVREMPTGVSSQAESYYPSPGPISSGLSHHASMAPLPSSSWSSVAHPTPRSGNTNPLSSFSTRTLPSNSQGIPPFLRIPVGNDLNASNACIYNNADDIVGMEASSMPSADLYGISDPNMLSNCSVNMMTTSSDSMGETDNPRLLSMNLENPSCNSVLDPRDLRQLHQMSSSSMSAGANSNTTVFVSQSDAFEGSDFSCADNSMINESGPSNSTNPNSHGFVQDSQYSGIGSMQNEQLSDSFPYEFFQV
inactive: saracatinib -0.028 | sotrastaurin -0.049 | alvocidib -0.059 | Tubastatin A 0.008 | [1] 0.052 | defactinib -0.12 | rucaparib 0.089 | [2] -0.013 | encorafenib -0.046 | [3] -0.016

RETREG3 (UniProt Q86VR2)
inactive: saracatinib 0.164 | sotrastaurin 0.035 | alvocidib -0.023 | Tubastatin A 0.022 | [1] 0.011 | defactinib -0.015 | rucaparib 0.004 | [2] -0.011 | encorafenib -0.018 | [3] 0.032

SEPTIN5 (UniProt Q99719)
inactive: saracatinib 0.051 | sotrastaurin 0.001 | alvocidib -0.042 | Tubastatin A -0.035 | [1] -0.022 | defactinib 0.008 | rucaparib -0.036 | [2] 0.003 | encorafenib -0.007 | [3] -0.006

RAPGEF4 (UniProt Q8WZA2)
inactive: saracatinib 0.045 | sotrastaurin -0.033 | alvocidib 0.04 | Tubastatin A 0.333 | [1] -0.114 | defactinib -0.057 | rucaparib -0.063 | [2] 0.083 | encorafenib 0.059 | [3] -0.123

RBM8A (UniProt Q9Y5S9)
inactive: saracatinib 0.011 | sotrastaurin -0.002 | alvocidib 0.188 | Tubastatin A 0.045 | [1] -0.032 | defactinib 0.075 | rucaparib -0.043 | [2] -0.006 | encorafenib 0.025 | [3] 0.012

SCD (UniProt O00767)
Chain of UniProt O00767 (O00767 whole entry, looked up): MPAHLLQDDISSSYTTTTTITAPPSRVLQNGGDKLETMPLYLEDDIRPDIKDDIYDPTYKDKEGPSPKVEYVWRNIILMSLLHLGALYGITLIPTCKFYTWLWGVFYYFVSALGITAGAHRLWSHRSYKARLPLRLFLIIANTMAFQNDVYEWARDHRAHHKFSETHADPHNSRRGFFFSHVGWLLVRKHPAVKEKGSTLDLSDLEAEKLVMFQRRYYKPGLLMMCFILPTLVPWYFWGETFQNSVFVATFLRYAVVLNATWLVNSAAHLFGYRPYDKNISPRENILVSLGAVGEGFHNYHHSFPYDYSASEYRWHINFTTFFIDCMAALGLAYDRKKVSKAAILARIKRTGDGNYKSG
inactive: saracatinib 0.066 | sotrastaurin 0.036 | alvocidib 0.049 | Tubastatin A -0.234 | [1] 0.024 | defactinib 0.025 | rucaparib -0.006 | [2] -0.164 | encorafenib 0.04 | [3] 0.045

RPP25L (UniProt Q8N5L8)
inactive: saracatinib -0.079 | sotrastaurin -0.087 | alvocidib 0.061 | Tubastatin A 0.026 | [1] 0.062 | defactinib 0.002 | rucaparib -0.032 | [2] -0.158 | encorafenib 0.014 | [3] 0.058

RAP1GDS1 isoform 5 (UniProt P52306)
inactive: saracatinib 0.004 | sotrastaurin -0.077 | alvocidib -0.069 | Tubastatin A -0.01 | [1] 0.006 | defactinib -0.017 | rucaparib -0.006 | [2] -0.024 | encorafenib 0.176 | [3] 0.139

RB1 (UniProt P06400)
Chain of UniProt P06400 (P06400 whole entry, looked up): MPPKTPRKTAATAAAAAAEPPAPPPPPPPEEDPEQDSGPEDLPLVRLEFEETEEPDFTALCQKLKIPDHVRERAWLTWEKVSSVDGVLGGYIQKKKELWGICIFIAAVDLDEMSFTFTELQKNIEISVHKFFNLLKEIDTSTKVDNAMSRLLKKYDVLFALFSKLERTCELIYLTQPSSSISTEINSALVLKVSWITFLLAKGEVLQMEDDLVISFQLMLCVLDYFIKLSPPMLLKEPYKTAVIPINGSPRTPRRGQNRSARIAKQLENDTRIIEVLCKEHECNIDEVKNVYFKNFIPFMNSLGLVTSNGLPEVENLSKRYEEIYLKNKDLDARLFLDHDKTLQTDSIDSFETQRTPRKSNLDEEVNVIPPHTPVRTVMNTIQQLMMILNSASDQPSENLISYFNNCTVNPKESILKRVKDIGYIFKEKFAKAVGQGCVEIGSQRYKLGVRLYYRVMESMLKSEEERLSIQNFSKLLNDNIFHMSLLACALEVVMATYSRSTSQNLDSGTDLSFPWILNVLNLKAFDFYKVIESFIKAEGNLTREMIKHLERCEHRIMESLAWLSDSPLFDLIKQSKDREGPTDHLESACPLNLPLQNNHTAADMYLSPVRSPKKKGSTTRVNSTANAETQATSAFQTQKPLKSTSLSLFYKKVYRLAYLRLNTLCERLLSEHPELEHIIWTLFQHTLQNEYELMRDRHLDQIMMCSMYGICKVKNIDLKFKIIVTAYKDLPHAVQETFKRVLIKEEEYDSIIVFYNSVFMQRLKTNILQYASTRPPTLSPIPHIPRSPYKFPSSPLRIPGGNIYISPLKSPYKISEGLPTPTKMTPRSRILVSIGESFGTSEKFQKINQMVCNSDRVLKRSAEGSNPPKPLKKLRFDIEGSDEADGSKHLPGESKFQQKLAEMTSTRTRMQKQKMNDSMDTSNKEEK
active: alvocidib -0.885
inactive: saracatinib 0.026 | sotrastaurin -0.038 | Tubastatin A 0.061 | [1] 0.026 | defactinib -0.176 | rucaparib -0.195 | [2] 0.016 | encorafenib 0.006 | [3] 0.019

RAB9A (UniProt P51151)
inactive: saracatinib 0.015 | sotrastaurin 0.02 | alvocidib -0.04 | Tubastatin A -0.018 | [1] -0.054 | defactinib 0 | rucaparib -0.017 | [2] -0.02 | encorafenib -0.012 | [3] -0.013

SCAMP2 (UniProt O15127)
inactive: saracatinib 0.084 | sotrastaurin 0.096 | alvocidib -0.155 | Tubastatin A 0.019 | [1] 0.027 | defactinib -0.086 | rucaparib -0.321 | [2] 0.028 | encorafenib 0.349 | [3] 0.101

RIOK3 (UniProt O14730)
inactive: saracatinib 0.029 | sotrastaurin -0.006 | alvocidib -0.002 | Tubastatin A 0.012 | [1] -0.029 | defactinib -0.01 | rucaparib -0.132 | [2] -0.039 | encorafenib -0.02 | [3] -0.002

SFXN5 (UniProt Q8TD22)
inactive: saracatinib 0.106 | sotrastaurin -0.014 | alvocidib -0.098 | Tubastatin A -0.053 | [1] 0.019 | defactinib 0.017 | rucaparib -0.043 | [2] -0.038 | encorafenib -0.053 | [3] 0.045

RRAGC (UniProt Q9HB90)
Chain of UniProt Q9HB90 (Q9HB90 whole entry, looked up): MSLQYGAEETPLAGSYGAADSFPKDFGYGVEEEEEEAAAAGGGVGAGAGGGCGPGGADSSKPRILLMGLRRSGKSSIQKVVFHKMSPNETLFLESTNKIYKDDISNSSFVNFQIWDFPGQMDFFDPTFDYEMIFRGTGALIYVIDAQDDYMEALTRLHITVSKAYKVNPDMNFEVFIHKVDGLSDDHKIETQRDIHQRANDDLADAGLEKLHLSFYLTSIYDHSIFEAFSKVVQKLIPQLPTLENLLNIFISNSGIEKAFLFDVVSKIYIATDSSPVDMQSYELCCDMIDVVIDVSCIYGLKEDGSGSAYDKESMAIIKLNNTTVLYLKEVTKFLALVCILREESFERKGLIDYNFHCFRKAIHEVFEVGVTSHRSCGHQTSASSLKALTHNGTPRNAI
inactive: saracatinib 0.023 | sotrastaurin 0.006 | alvocidib -0.013 | Tubastatin A -0.025 | [1] -0.014 | defactinib -0.005 | rucaparib -0.058 | [2] -0.063 | encorafenib 0.036 | [3] -0.005

SLC12A9 (UniProt Q9BXP2)
Chain of UniProt Q9BXP2 (Q9BXP2 whole entry, looked up): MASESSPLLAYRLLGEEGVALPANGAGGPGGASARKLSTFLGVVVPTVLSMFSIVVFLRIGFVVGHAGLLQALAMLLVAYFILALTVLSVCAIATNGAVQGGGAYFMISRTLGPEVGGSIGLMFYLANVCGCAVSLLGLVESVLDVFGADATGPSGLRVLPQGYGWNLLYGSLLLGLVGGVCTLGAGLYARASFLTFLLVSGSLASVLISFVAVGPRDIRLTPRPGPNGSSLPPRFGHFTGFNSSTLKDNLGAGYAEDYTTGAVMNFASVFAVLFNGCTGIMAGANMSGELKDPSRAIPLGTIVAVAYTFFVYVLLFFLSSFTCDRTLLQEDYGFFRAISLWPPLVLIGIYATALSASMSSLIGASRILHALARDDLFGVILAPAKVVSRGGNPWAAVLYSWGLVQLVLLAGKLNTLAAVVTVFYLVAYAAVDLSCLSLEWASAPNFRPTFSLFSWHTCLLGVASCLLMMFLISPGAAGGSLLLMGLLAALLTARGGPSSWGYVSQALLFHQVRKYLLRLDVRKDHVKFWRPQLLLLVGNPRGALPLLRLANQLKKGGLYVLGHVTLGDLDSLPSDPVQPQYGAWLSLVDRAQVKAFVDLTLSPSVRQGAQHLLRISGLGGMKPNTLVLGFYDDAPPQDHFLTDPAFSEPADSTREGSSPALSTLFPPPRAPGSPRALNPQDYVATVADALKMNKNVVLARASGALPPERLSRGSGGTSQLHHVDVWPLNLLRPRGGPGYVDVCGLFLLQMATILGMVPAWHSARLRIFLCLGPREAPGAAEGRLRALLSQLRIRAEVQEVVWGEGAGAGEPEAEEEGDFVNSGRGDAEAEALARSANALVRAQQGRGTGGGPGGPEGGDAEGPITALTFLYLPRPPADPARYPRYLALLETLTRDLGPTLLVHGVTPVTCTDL
inactive: saracatinib 0.102 | sotrastaurin 0.016 | alvocidib -0.094 | Tubastatin A -0.09 | [1] -0.016 | defactinib -0.043 | rucaparib -0.073 | [2] -0.068 | encorafenib -0.017 | [3] -0.01

SEC31A (UniProt O94979)
inactive: saracatinib -0.086 | sotrastaurin -0.084 | alvocidib -0.006 | Tubastatin A 0.019 | [1] 0.043 | defactinib -0.036 | rucaparib 0.002 | [2] -0.015 | encorafenib 0.062 | [3] -0.03

SH2D1B (UniProt O14796)
Chain of UniProt O14796 (O14796 whole entry, looked up): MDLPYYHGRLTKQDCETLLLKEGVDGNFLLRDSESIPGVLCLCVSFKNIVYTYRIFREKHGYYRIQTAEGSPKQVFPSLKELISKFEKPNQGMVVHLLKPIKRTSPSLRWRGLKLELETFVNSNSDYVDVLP
active: saracatinib -1
inactive: sotrastaurin 0.05 | alvocidib -0.029 | Tubastatin A -0.046 | [1] -0.214 | defactinib -0.06 | rucaparib 0.045 | [2] -0.026 | encorafenib 0.295 | [3] 0.242

RPL38 (UniProt P63173)
inactive: saracatinib -0.018 | sotrastaurin 0.01 | alvocidib 0.088 | Tubastatin A 0.014 | [1] 0.027 | defactinib 0.126 | rucaparib 0.093 | [2] 0.044 | encorafenib 0.003 | [3] 0.037
